These results are taken from PubChem BioAssay (NCI).

Test systems include NCI-H23 lung; NCI-H226 lung; NCI-H322M lung; HOP-62 NSCLC; NCI-H460 lung; HOP-92 NSCLC; NCI-H522 lung; A549/ATCC NSCLC; 786-0 renal; COLO 205 colon; DU-145 prostate; K-562 leukemia; MALME-3M melanoma; MDA-MB-231 breast; SF-268 CNS; SF-295 CNS; SF-539 CNS; M14 melanoma.
Common to all, as to experiment: NCI-60 one-dose screen, 48 h (100 = growth as untreated, 0 = no growth, -100 = all killed)
Holding throughout (conditions): 10 µM unless noted

About 83,000 compounds went through this panel and 20% of them were active in at least one assay; those are over-represented in the sample as a whole.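 Percent growth is the endpoint: 0 to 100 indicates growth inhibition (40 means 60% inhibition), 0 means no net growth, and negative values indicate cell death.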 A number with no mark means an inactive call. Active and inactive are the calls of the source. The calls were made as follows: active = growth percent below 10; inactive = the rest.

Take `CCCCCCCC(=O)SCC/C=C/[C@@H]1CC(=O)NCc2cccc(n2)C2=N[C@@](C)(CS2)C(=O)N[C@@H](C(C)C)C(=O)N1`: the growth with NCI-H23 lung is 41.7%; in the assay with NCI-H226 lung it was 68.9%; in the assay with NCI-H322M lung, 15.6%; in the assay on HOP-62 NSCLC, 12.3%; with NCI-H460 lung, 20%; in the assay with HOP-92 NSCLC, 38%. The growth is -1.71% (active) with NCI-H522 lung; 15.4% in the assay on A549/ATCC NSCLC; 54% in the assay on 786-0 renal; -41.6% (active) in the assay with COLO 205 colon; 28.9% in the assay on DU-145 prostate; 16% in the assay with K-562 leukemia. Also, the growth in the assay on MALME-3M melanoma is 2.46% (active); in the assay on MDA-MB-231 breast, 21.9%; with SF-268 CNS it was 53.6%; in the assay with SF-295 CNS, -1.52% (active); with SF-539 CNS, 48.6%; with M14 melanoma it was 35.6%.

`COc1ccc2c(CCc3ccc(Cl)cc3)c3[n+](cc2c1OC)CCc1cc2c(cc1-3)OCO2`: the growth with NCI-H23 lung was 26.1%; with NCI-H226 lung, 71.4%; in the assay on NCI-H322M lung, 90.4%; in the assay with HOP-62 NSCLC, 75.8%; in the assay on NCI-H460 lung, 10.6%; in the assay on HOP-92 NSCLC, 25%. For the same compound, the growth in the assay on NCI-H522 lung was 13.4%; in the assay on A549/ATCC NSCLC, 50.7%; in the assay with 786-0 renal, 73.4%; with COLO 205 colon, 27.1%; in the assay with DU-145 prostate, 67.5%; in the assay with K-562 leukemia it was 33.5%. The growth is 55.5% with MALME-3M melanoma; 66.7% with MDA-MB-231 breast; 49% in the assay with SF-268 CNS; 43.3% in the assay with SF-295 CNS; 53.1% in the assay with SF-539 CNS; 37.9% in the assay with M14 melanoma.

For `Cc1ccccc1Nc1nc2nonc2nc1Nc1cccc(C)c1C`, the growth is 17.9% with NCI-H23 lung; 48.6% with NCI-H226 lung; 80.7% in the assay on NCI-H322M lung; 72.1% in the assay on HOP-62 NSCLC; 41.1% in the assay on NCI-H460 lung; 22.5% with HOP-92 NSCLC. In addition, the growth in the assay with NCI-H522 lung was 3.35% (active); in the assay on A549/ATCC NSCLC, 27.4%; in the assay on 786-0 renal, 65.9%; with COLO 205 colon, 59.2%; with DU-145 prostate, 71.9%; in the assay with K-562 leukemia, 39.5%. Further, the growth in the assay on MALME-3M melanoma is 78.6%; in the assay on MDA-MB-231 breast, 72.7%; with SF-268 CNS, 72.8%; in the assay on SF-295 CNS it was 41.5%; in the assay with SF-539 CNS, 88.1%; with M14 melanoma it was 58.4%.

On to `Cc1cc2c3c(cccc3c1)C(=O)c1ccccc1-2`, for which the growth in the assay with NCI-H23 lung is 81%; in the assay with NCI-H226 lung it was 96.6%; in the assay on NCI-H322M lung, 82.3%; in the assay with HOP-62 NSCLC, 99.3%; in the assay with NCI-H460 lung, 102%; in the assay with HOP-92 NSCLC it was 108%. For the same compound, the growth in the assay on NCI-H522 lung was 95%; in the assay with A549/ATCC NSCLC, 104%; with 786-0 renal it was 104%; in the assay on COLO 205 colon it was 93.4%; with DU-145 prostate, 98.9%; with K-562 leukemia, 98.8%. In addition, the growth with MALME-3M melanoma is 90.8%; with MDA-MB-231 breast it was 92.6%; in the assay with SF-268 CNS, 92%; in the assay with SF-295 CNS it was 103%; in the assay on SF-539 CNS, 97.2%; in the assay with M14 melanoma it was 92.6%.

With `COc1cc2c3c(c1)nc(C)n3CCC2`, the growth with NCI-H23 lung is 98.4%; in the assay on NCI-H226 lung, 91.1%; with NCI-H322M lung it was 108%; in the assay on HOP-62 NSCLC, 90.7%; in the assay on NCI-H460 lung, 104%; with HOP-92 NSCLC, 94.9%. In addition, the growth is 93.4% with NCI-H522 lung; 82% in the assay on A549/ATCC NSCLC; 98.1% in the assay on 786-0 renal; 107% with COLO 205 colon; 109% in the assay with DU-145 prostate; 98.8% in the assay on K-562 leukemia. For the same compound, the growth in the assay on MALME-3M melanoma was 110%; in the assay on MDA-MB-231 breast, 107%; in the assay on SF-268 CNS it was 107%; in the assay on SF-295 CNS, 95.8%; with SF-539 CNS, 97.9%; in the assay with M14 melanoma, 100%.

For the compound `CCCCCCCC(=O)SCC/C=C/[C@@H]1CC(=O)NCc2nc(co2)C2=N[C@@](C)(CS2)C(=O)N[C@@H](C(C)C)C(=O)O1`, the growth with NCI-H23 lung was -2.47% (active); in the assay with NCI-H226 lung it was -10.4% (active); in the assay on NCI-H322M lung, -18.5% (active); in the assay on HOP-62 NSCLC, -6.6% (active); in the assay with NCI-H460 lung it was 3.41% (active); with HOP-92 NSCLC, -15.5% (active). Besides, the growth with NCI-H522 lung is -10.2% (active); with A549/ATCC NSCLC, -2.81% (active); in the assay on 786-0 renal it was 10.2%; in the assay on COLO 205 colon, -41.3% (active); with DU-145 prostate, 7.24% (active); with K-562 leukemia it was 6.6% (active). Besides, the growth was 5.59% (active) with MALME-3M melanoma; -1.69% (active) in the assay with MDA-MB-231 breast; 1.9% (active) with SF-268 CNS; -62.5% (active) in the assay with SF-295 CNS; 9.22% (active) with SF-539 CNS; -3.25% (active) in the assay on M14 melanoma.

On to `COc1ccc(OC)c(NC2=C(SCCc3ccccc3)C(=O)c3ccccc3C2=O)c1`, for which the growth in the assay with NCI-H23 lung was 45.2%; with NCI-H226 lung, 78.8%; in the assay on NCI-H322M lung it was 89.7%; in the assay on HOP-62 NSCLC it was 97.8%; in the assay on NCI-H460 lung, 91.6%; with HOP-92 NSCLC, 77.8%. Besides, the growth in the assay on NCI-H522 lung is 73%; in the assay on A549/ATCC NSCLC, 87.2%; with 786-0 renal, 100%; in the assay with COLO 205 colon, 95.6%; with DU-145 prostate, 92.2%; with K-562 leukemia, 91.2%. The growth with MALME-3M melanoma is 90.8%; with MDA-MB-231 breast, 62.8%; in the assay on SF-268 CNS it was 84.6%; with SF-295 CNS it was 92.2%; in the assay with SF-539 CNS, 85.7%; in the assay on M14 melanoma it was 83.3%.

With `Nc1c(C(=O)c2ccccc2)sc2nc(-c3cccs3)cc(-c3cccs3)c12`, the growth with NCI-H23 lung was 67%; with NCI-H226 lung, 80.6%; in the assay with NCI-H322M lung, 80.8%; in the assay with HOP-62 NSCLC, 59.6%; with NCI-H460 lung it was 14.2%; in the assay with HOP-92 NSCLC it was 69.2%. Moreover, the growth with NCI-H522 lung was -20.7% (active); with A549/ATCC NSCLC it was 36.2%; in the assay with 786-0 renal it was 47.6%; with COLO 205 colon it was 35.9%; with DU-145 prostate, 68.2%; in the assay with K-562 leukemia, 18.9%. Also, the growth was 74.4% in the assay with MALME-3M melanoma; 58.4% in the assay on MDA-MB-231 breast; 53.5% in the assay with SF-268 CNS; 35% in the assay on SF-295 CNS; 39.4% in the assay on SF-539 CNS; 27% with M14 melanoma.

In the case of `CCCc1cc2cc(-n3nc(C)c4c3CC(C)(C)CC4=O)cc(NC3CCC(O)CC3)c2c(=O)[nH]1` (stereo unspecified), the growth with NCI-H23 lung was 29.8%; with NCI-H226 lung it was 33.8%; in the assay with NCI-H322M lung it was 58.2%; in the assay on HOP-62 NSCLC, 28.5%; in the assay on NCI-H460 lung, 17.6%; in the assay with HOP-92 NSCLC, -25.7% (active). Besides, the growth was 40.8% with NCI-H522 lung; 21% in the assay on A549/ATCC NSCLC; 26.1% in the assay on 786-0 renal; -10.1% (active) in the assay with COLO 205 colon; 38.8% in the assay with DU-145 prostate; 10% in the assay with K-562 leukemia. The growth with MALME-3M melanoma is 29.9%; in the assay with MDA-MB-231 breast, -0.14% (active); with SF-268 CNS it was 50.2%; in the assay with SF-295 CNS it was -35.6% (active); in the assay on SF-539 CNS it was 37.8%; in the assay on M14 melanoma, 23.6%.

For the compound `COc1cc2c(cc1OCCCCN1CCN(CC(=O)Nc3ccc(Cl)cc3C(=O)c3ccccc3Cl)CC1)N=CC1CCCN1C2=O` (stereo unspecified), the growth with NCI-H23 lung is -14% (active); in the assay with NCI-H226 lung it was -88.1% (active); with NCI-H322M lung, -64% (active); in the assay with HOP-62 NSCLC, -88.8% (active); in the assay with NCI-H460 lung it was -56.2% (active); with HOP-92 NSCLC, -85.6% (active). Further, the growth is -83.4% (active) in the assay with NCI-H522 lung; -69.5% (active) with A549/ATCC NSCLC; -94.2% (active) in the assay on 786-0 renal; -61.4% (active) in the assay on COLO 205 colon; -95.9% (active) in the assay on DU-145 prostate; -53% (active) in the assay with K-562 leukemia. For the same compound, the growth is -76.8% (active) in the assay with MALME-3M melanoma; -85% (active) in the assay with MDA-MB-231 breast; -75.5% (active) in the assay with SF-268 CNS; -94.6% (active) with SF-295 CNS; -86.7% (active) in the assay on SF-539 CNS; -67.6% (active) in the assay with M14 melanoma.

On to `Cc1cc(O)c2c(c1)C1OC(=O)CCCCCN1C1=C2C(=O)c2cccc(OC3CC(O)C(O)C(C)O3)c2C1=O` (stereo unspecified), for which the growth in the assay with NCI-H23 lung was 79.8%; in the assay on NCI-H226 lung, 118%; in the assay on NCI-H322M lung, 94.7%; in the assay on HOP-62 NSCLC, 123%; with NCI-H460 lung, 65.3%; in the assay on HOP-92 NSCLC, 134%. In addition, the growth is 34.1% in the assay with NCI-H522 lung; 59.9% in the assay on A549/ATCC NSCLC; 101% in the assay on 786-0 renal; 53.3% with COLO 205 colon; 57.2% with DU-145 prostate; 28.3% in the assay on K-562 leukemia. Moreover, the growth in the assay on MALME-3M melanoma was 40.6%; with MDA-MB-231 breast it was 32.7%; with SF-268 CNS, 90.8%; in the assay on SF-295 CNS, 93.9%; in the assay on SF-539 CNS, 83.5%; in the assay on M14 melanoma, 66.6%.

With `CC(C)C1CCC(C)C(C2(C#N)C(N)=NC(N)=C2C#N)C1=O` (stereo unspecified), the growth in the assay on NCI-H23 lung is 92.3%; in the assay with NCI-H226 lung, 100%; with NCI-H322M lung, 98.8%; with HOP-62 NSCLC, 104%; with NCI-H460 lung, 105%; in the assay with HOP-92 NSCLC, 88.9%. Moreover, the growth in the assay on NCI-H522 lung is 89.4%; in the assay with A549/ATCC NSCLC, 105%; with 786-0 renal, 106%; with COLO 205 colon, 100%; with DU-145 prostate it was 102%; with K-562 leukemia, 98.7%. The growth in the assay on MALME-3M melanoma is 92.3%; with MDA-MB-231 breast it was 95.8%; in the assay with SF-268 CNS, 97.3%; with SF-295 CNS it was 103%; in the assay on SF-539 CNS, 97.7%; in the assay with M14 melanoma, 96.1%.
